Reference: PubChem BioAssay (NCATS)
Records with an inconclusive call do not appear. Where a call stands in place of a potency, no number is given. The source made the active and inactive calls. Calls come from the whole dose curve.

Tests used:
[1] = Cytotoxicity counterscreen for inhibitors of SARS-CoV-2 cell entry (AID 1645845); settings: outcome: dose series up to 57.1 µM unless noted; note: nearly all actives have a fitted effect of over 50% in size
In short: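 Expi293F/hACE2 cells seeded overnight; cpd pin-transferred in DMSO, 1 h preincubation, + media, 48 h 37 C 5% CO2; ATPLite 1step luminescence; normalized to cells and no cells.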

[2] = Primary qHTS to identify inhibitors of SARS-CoV-2 cell entry (AID 1645846); settings: SARS-CoV-2 pseudovirus cell entry assay, luminescence; activity change, negative = inhibition: at 57.1 µM (top of the series) unless noted; note: nearly all actives have a fitted effect of over 45% in size
In short: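 Using luciferase-reporting pseudoviruses carrying Wuhan-Hu-1 spike, the screen tracks entry into stably ACE2-expressing cells over 48 hr. Activity is expressed relative to spike particles versus particles lacking any fusion protein.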
Potency is the fitted concentration of half-maximal effect.

SMILES: Cc1cc(I)ccc1Nc1c(C(=O)NOCC2CC2)cc(F)c(F)c1F
- Potency [1]: 17.8 µM (active)
- Potency [2]: 12.6 µM (active)

SMILES: COc1ccnc2[nH]cc(C(=O)C(=O)N3CCN(C(=O)c4ccccc4)C[C@H]3C)c12
- Potency [1]: inactive
- activity change, negative = inhibition [2]: -5.46%

SMILES: CC1CCC(n2c3cnccc3c3cnc(Nc4ccc5c(n4)CCN(C(=O)CO)C5)nc32)CC1 (stereo not given)
- activity change, negative = cytotoxicity [1]: 4.82% [at 11.3 µM] (inactive)
- outcome [2]: inactive [at 11.3 µM]

SMILES: CN1CCN(C(=O)c2ccc(-c3ccc4c(C=O)c(O)ccc4c3)s2)CC1
- Potency [1]: inactive
- Potency [2]: inactive

SMILES: COc1ccc(Cl)cc1-c1cc(=O)[nH]c(=S)n1CC(N)=O
- Potency [1]: inactive
- activity change, negative = inhibition [2]: 4.69%

SMILES: Cc1nc(NC(=O)N2CCCC2C(N)=O)sc1-c1ccnc(C(C)(C)C(F)(F)F)c1 (stereo not given)
- Potency [1]: inactive
- activity change, negative = inhibition [2]: -29.8%

SMILES: Cc1[nH]nc2ncc(C(=O)N3CCC[C@H]3c3ccc(Cl)cc3)cc12
- Potency [1]: inactive
- activity change, negative = inhibition [2]: -17.3%

SMILES: C[C@H]1C[C@@H](n2c(Nc3ccc(OC(F)(F)F)cc3)nc3cc(CCC(=O)O)ccc32)CC(C)(C)C1
- Potency [1]: inactive
- activity change, negative = inhibition [2]: 2.52%

SMILES: COc1cc(-c2cn(C)c(=O)c3cnccc23)c(OC)cc1CN(C)C
- Potency [1]: inactive
- activity change, negative = inhibition [2]: -18.5%

SMILES: CC(C)C(N)C(=O)OCC(CO)OCn1cnc2c(=O)[nH]c(N)nc21 (stereo not given)
- Potency [1]: inactive
- activity change, negative = inhibition [2]: -6.77%

SMILES: C[C@@H]1O[C@@H](O[C@@H]2\C=C/C=C\C=C/C=C\C[C@H](C)OC(=O)/C=C\[C@H]3O[C@@H]3C[C@H](O)C[C@]3(O)C[C@@H](O)[C@@H](C(=O)O)[C@H](C2)O3)[C@H](O)[C@H](N)[C@@H]1O
- Potency [1]: inactive
- activity change, negative = inhibition [2]: -17.3%

SMILES: C[C@]12CCCN1CC1=NNC(=O)c3cc(F)cc4[nH]c2c1c34
- Potency [1]: inactive
- activity change, negative = inhibition [2]: -15.3%

SMILES: O=C(NC[C@H](O)CN1CCc2ccccc2C1)c1cc(NC2COC2)ncn1
- Potency [1]: inactive
- activity change, negative = inhibition [2]: -13.5%

SMILES: CCN1CCN(Cc2ccc(NC(=O)c3ccc(C)c(/C=C/c4cnc5[nH]ccc5c4OC)c3)cc2C(F)(F)F)CC1
- Potency [1]: 35.5 µM (active)
- Potency [2]: 10 µM (active)

SMILES: CN(C(=O)CNC(=O)/C=C/c1cccc(Cl)c1)C1CCS(=O)(=O)CC1
- Potency [1]: inactive
- activity change, negative = inhibition [2]: -2.44%

SMILES: C/C=C/C[C@@H](C)C(=O)[C@H]1C(=O)N[C@@H](C(C)C)C(=O)N(C)CC(=O)N(C)[C@@H](CC(C)C)C(=O)N[C@@H](C(C)C)C(=O)N(C)[C@@H](CC(C)C)C(=O)N[C@@H](C)C(=O)N[C@H](C)C(=O)N(C)[C@@H](CC(C)C)C(=O)N(C)[C@@H](CC(C)C)C(=O)N(C)[C@@H](C(C)C)C(=O)N1C
- Potency [1]: inactive
- activity change, negative = inhibition [2]: -14.4% [at 27.1 µM]

SMILES: CNC(=O)c1c(C)oc2cc(Oc3ncnc4cc(OC)c(OC)cc34)ccc12
- Potency [1]: inactive
- Potency [2]: inactive

SMILES: C[C@@H]1N=C(N)NC(N(C)C)=N1
- Potency [1]: inactive
- activity change, negative = inhibition [2]: -14.7%

SMILES: NC(CC1c2ccccc2Oc2ccccc21)(C(=O)O)C1CC1C(=O)O (stereo not given)
- Potency [1]: inactive
- activity change, negative = inhibition [2]: 4.33%

SMILES: CCNC(=O)Nc1ncc(-c2cc(-c3c(C)cc(OC)cc3C)nc(-c3cnccn3)n2)s1
- Potency [1]: inactive
- activity change, negative = inhibition [2]: -1.07%

SMILES: CO[C@H]1/C=C/O[C@@]2(C)Oc3c(C)c(O)c4c(O)c(c5c(c4c3C2=O)=NC2(CCN(CC(C)C)CC2)N=5)NC(=O)/C(C)=C/C=C/[C@H](C)[C@H](O)[C@@H](C)[C@@H](O)[C@@H](C)[C@H](OC(C)=O)[C@@H]1C
- Potency [1]: inactive
- Potency [2]: inactive

SMILES: Cn1cc(-c2ccc(F)c(C(F)(F)F)c2)nc1C1CCN(c2ncnc3[nH]ncc23)CC1
- Potency [1]: inactive
- Potency [2]: inactive

SMILES: O=C(Nc1cnn2ccc(N3CCC[C@@H]3c3cc(F)ccc3F)nc12)N1CC[C@H](O)C1
- Potency [1]: inactive
- Potency [2]: inactive

SMILES: CC1c2cccc(O)c2C(O)=C2C(=O)C3(O)C(O)=C(C(N)=O)C(=O)C(N(C)C)C3C(O)C21 (stereo not given)
- Potency [1]: inactive
- activity change, negative = inhibition [2]: -15.9%

SMILES: CCS(=O)(=O)c1ccc2oc(-c3ccc4ccccc4c3)nc2c1
- Potency [1]: inactive
- Potency [2]: inactive

SMILES: C[C@H](Nc1nc(N[C@H](C)C(F)(F)F)nc(-c2cccc(Cl)n2)n1)C(F)(F)F
- Potency [1]: inactive
- activity change, negative = inhibition [2]: -8.78%

SMILES: COc1cc2c(NC3CCN(C4CCCCC4)CC3)nc(N3CCCN(C(C)C)CC3)nc2cc1OCCCN1CCCCC1
- Potency [1]: 22.4 µM (active)
- Potency [2]: 11.2 µM (active)

SMILES: CCOc1ccc(-n2c([C@@H](C)N(Cc3cccnc3)C(=O)Cc3ccc(F)c(C(F)(F)F)c3)nc3ncccc3c2=O)cc1
- Potency [1]: inactive
- activity change, negative = inhibition [2]: -17.6%

SMILES: CC(C)N(CCCNC(=O)Nc1ccc(C(C)(C)C)cc1)C[C@H]1O[C@@H](n2ccc3c(N)ncnc32)[C@H](O)[C@@H]1O
- Potency [1]: inactive
- activity change, negative = inhibition [2]: -9.11%

SMILES: Cc1cnc(NC(=O)c2cc(Oc3cnc(C(=O)N(C)C)nc3)c3cc(C)oc3c2)cn1
- Potency [1]: inactive
- activity change, negative = inhibition [2]: -4.66%
